Five compounds from ChEMBL document CHEMBL1961873, “Compounds: GSK PKIS; Assays: Nanosyn kinase panel” (2012) can be followed below.

For experiment [1], the target named is Calcium/calmodulin-dependent protein kinase type II subunit alpha (Homo sapiens) (UniProt Q9UQM7). Conditions: at 1 µM.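 Note: reported value is a mean percent inhibition of CAMK2A.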
In experiment [2] the target is Calcium/calmodulin-dependent protein kinase type II subunit delta (Homo sapiens) (UniProt Q13557). Conditions: at 0.1 µM.
For experiment [3] the target is unchanged. Conditions: at 1 µM.
The target in experiment [4] is T1, Calcium/calmodulin-dependent protein kinase type IV (Homo sapiens) (UniProt Q16566).
T1 sequence (whole entry): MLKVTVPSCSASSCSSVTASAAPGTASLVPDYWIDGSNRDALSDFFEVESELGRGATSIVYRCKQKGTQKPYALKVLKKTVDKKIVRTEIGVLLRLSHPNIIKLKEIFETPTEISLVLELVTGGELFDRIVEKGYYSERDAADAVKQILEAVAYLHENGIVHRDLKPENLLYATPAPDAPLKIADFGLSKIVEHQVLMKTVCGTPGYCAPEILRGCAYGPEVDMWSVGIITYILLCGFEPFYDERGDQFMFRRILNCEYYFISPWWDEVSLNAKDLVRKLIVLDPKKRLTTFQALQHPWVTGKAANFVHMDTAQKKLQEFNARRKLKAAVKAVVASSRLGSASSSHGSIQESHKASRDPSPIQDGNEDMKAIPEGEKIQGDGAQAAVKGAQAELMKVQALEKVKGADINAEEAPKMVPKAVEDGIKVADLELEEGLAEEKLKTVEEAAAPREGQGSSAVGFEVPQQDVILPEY
The settings on record: at 0.1 µM.

For experiment [5], the target named is T1, Calcium/calmodulin-dependent protein kinase type IV (Homo sapiens). The settings on record: at 1 µM.
The target in experiment [6] is T2, Serine/threonine-protein kinase Chk1 (Homo sapiens) (UniProt O14757).
T2 sequence (whole entry): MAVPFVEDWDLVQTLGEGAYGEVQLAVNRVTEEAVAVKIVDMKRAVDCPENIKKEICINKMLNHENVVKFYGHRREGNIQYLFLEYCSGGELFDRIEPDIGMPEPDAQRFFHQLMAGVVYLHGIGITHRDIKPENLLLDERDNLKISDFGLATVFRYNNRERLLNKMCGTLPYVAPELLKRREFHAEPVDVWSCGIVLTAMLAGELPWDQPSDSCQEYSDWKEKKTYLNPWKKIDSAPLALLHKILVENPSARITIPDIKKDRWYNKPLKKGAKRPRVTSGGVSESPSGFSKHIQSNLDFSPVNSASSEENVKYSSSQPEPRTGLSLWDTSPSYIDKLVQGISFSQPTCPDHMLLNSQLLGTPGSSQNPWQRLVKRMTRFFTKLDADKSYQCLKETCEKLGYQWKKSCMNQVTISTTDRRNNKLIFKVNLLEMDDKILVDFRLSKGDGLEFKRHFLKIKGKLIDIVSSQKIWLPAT
The settings on record: at 0.1 µM.

Experiment [7] addresses T2, Serine/threonine-protein kinase Chk1 (Homo sapiens). The settings on record: at 1 µM.
Experiment [8] deals with Serine/threonine-protein kinase Chk2 (Homo sapiens) (UniProt O96017). Conditions: at 0.1 µM.
The target is the same in experiment [9]. The settings on record: at 1 µM.
The target in experiment [10] is Death-associated protein kinase 1 (Homo sapiens) (UniProt P53355). The settings on record: at 0.1 µM.
Experiment [11] has the same target. The settings on record: at 1 µM.
Experiment [12] has as its target T3, Serine/threonine-protein kinase DCLK2 (Homo sapiens) (UniProt Q8N568).
T3 sequence (whole entry): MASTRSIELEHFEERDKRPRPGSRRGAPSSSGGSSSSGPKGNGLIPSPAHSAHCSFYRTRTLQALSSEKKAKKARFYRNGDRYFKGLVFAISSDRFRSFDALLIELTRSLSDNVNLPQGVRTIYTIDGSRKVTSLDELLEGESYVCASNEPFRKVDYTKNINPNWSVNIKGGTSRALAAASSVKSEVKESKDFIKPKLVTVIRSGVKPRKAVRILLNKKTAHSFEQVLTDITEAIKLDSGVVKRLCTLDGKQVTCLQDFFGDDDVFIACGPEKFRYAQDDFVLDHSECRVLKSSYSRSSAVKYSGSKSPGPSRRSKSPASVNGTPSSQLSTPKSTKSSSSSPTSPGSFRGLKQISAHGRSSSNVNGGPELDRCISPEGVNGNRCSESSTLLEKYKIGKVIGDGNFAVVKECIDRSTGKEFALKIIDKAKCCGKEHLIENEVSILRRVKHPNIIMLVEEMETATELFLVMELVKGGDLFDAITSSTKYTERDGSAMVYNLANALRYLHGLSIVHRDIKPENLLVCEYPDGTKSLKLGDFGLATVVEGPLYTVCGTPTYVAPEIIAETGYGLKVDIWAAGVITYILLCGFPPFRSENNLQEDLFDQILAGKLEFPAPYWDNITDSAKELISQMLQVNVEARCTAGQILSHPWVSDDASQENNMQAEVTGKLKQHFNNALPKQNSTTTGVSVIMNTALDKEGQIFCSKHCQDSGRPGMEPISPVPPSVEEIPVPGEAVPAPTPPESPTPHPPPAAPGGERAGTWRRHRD
The settings on record: at 0.1 µM.

Experiment [13] has as its target T3, Serine/threonine-protein kinase DCLK2 (Homo sapiens). The settings on record: at 1 µM.
Experiment [14] has as its target MAP kinase-activated protein kinase 2 (Homo sapiens) (UniProt P49137). Conditions: at 0.1 µM.
Experiment [15] has the same target. Conditions: at 1 µM.
In experiment [16] the target is MAP kinase-activated protein kinase 3 (Homo sapiens) (UniProt Q16644). The settings on record: at 0.1 µM.
For experiment [17] the target is unchanged. The settings on record: at 1 µM.
In experiment [18] the target is Serine/threonine-protein kinase MARK1 (Homo sapiens) (UniProt Q9P0L2). The settings on record: at 0.1 µM.
For experiment [19] the target is unchanged. Conditions: at 1 µM.
Experiment [20] has as its target MAP/microtubule affinity-regulating kinase 3 (Homo sapiens) (UniProt P27448). The settings on record: at 0.1 µM.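 Note: mean percent inhibition of MARK3 kinase activity, measured within the GSK PKIS screening panel.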

MAP kinase-activated protein kinase 2 (Homo sapiens), sequence (P49137 whole entry, looked up): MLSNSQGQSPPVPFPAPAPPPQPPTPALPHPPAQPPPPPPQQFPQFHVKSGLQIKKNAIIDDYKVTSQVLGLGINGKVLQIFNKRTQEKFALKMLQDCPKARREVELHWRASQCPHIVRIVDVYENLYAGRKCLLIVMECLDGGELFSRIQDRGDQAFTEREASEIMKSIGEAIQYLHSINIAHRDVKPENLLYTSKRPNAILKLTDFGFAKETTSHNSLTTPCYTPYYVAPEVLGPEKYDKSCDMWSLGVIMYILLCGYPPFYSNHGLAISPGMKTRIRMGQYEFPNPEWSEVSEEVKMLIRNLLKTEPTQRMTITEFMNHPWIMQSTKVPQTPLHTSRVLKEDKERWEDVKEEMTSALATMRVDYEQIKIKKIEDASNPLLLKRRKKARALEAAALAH
Serine/threonine-protein kinase Chk2 (Homo sapiens), sequence (O96017 whole entry): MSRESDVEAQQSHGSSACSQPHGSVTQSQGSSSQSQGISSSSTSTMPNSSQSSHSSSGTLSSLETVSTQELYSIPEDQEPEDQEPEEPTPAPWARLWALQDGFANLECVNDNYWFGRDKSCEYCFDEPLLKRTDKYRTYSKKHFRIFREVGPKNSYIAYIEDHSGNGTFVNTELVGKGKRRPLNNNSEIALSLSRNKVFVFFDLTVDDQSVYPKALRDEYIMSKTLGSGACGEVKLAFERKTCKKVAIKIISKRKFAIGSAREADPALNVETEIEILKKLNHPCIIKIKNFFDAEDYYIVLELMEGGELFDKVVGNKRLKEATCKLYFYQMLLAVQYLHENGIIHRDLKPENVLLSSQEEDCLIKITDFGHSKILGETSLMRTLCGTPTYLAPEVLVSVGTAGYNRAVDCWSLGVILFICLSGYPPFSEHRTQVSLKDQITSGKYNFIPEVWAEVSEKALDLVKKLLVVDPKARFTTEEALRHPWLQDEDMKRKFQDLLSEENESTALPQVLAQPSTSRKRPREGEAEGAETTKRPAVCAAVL
Calcium/calmodulin-dependent protein kinase type II subunit delta (Homo sapiens), sequence (Q13557 whole entry): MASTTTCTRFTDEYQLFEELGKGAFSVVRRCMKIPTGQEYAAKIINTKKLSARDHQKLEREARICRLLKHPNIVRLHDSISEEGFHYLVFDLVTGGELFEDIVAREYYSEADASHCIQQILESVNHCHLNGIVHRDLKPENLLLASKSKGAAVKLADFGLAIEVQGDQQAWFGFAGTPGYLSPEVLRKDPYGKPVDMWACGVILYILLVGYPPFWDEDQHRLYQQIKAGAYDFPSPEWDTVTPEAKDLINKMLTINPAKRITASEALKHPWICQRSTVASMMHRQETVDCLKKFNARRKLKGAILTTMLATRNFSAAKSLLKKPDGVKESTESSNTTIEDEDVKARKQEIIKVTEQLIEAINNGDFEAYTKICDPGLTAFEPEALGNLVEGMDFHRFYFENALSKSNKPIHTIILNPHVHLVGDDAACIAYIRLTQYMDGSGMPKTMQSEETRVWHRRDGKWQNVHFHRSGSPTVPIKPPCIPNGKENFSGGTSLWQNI
Calcium/calmodulin-dependent protein kinase type II subunit alpha (Homo sapiens), sequence (Q9UQM7 whole entry): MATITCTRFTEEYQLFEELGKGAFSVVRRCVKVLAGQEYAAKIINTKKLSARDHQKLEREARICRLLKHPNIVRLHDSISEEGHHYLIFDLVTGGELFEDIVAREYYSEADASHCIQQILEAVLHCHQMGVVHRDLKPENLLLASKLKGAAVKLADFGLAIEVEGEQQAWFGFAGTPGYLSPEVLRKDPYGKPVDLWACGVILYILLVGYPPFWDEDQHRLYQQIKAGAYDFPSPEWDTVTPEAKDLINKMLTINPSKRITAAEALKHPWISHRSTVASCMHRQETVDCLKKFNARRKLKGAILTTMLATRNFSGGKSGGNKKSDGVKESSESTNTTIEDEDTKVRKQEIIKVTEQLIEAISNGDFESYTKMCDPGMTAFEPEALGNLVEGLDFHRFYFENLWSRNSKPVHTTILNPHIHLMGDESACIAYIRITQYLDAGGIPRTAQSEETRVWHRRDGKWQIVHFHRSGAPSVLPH
Death-associated protein kinase 1 (Homo sapiens), sequence (P53355 whole entry, looked up): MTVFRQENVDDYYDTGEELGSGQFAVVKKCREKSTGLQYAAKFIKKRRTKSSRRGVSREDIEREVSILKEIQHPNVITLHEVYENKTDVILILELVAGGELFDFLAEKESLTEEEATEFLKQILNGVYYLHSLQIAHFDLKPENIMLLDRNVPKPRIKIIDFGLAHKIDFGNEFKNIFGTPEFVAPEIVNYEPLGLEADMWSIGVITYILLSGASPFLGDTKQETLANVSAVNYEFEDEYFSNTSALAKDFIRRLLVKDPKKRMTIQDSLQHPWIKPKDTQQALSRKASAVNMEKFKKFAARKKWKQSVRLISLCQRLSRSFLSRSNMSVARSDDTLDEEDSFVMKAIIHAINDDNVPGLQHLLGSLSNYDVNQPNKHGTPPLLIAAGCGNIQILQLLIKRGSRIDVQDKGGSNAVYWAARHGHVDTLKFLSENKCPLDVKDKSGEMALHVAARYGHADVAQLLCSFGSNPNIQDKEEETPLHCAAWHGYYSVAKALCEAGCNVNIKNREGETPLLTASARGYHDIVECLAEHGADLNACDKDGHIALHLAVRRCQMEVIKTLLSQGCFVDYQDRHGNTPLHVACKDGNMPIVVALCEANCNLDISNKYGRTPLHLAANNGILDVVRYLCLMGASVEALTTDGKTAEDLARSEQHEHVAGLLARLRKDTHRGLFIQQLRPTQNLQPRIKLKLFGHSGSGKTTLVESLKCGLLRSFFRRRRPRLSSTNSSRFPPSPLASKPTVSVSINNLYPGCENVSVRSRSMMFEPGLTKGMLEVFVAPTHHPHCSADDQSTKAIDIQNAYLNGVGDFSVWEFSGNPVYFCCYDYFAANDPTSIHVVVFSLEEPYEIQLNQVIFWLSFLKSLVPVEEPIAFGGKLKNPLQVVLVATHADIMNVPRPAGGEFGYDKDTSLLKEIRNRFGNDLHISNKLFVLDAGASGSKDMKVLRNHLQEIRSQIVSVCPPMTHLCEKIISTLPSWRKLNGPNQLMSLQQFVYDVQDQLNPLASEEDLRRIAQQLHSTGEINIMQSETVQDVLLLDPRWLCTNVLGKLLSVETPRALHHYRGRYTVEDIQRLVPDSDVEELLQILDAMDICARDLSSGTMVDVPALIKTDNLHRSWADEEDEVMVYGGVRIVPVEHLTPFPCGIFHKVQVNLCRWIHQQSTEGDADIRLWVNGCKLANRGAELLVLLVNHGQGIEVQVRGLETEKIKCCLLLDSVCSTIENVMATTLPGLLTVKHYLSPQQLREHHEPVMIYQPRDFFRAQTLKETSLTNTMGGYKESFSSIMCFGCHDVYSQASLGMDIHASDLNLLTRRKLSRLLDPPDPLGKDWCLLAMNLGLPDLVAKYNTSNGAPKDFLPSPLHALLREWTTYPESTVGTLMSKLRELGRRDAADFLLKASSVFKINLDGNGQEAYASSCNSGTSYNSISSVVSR
MAP/microtubule affinity-regulating kinase 3 (Homo sapiens), sequence (P27448 whole entry, looked up): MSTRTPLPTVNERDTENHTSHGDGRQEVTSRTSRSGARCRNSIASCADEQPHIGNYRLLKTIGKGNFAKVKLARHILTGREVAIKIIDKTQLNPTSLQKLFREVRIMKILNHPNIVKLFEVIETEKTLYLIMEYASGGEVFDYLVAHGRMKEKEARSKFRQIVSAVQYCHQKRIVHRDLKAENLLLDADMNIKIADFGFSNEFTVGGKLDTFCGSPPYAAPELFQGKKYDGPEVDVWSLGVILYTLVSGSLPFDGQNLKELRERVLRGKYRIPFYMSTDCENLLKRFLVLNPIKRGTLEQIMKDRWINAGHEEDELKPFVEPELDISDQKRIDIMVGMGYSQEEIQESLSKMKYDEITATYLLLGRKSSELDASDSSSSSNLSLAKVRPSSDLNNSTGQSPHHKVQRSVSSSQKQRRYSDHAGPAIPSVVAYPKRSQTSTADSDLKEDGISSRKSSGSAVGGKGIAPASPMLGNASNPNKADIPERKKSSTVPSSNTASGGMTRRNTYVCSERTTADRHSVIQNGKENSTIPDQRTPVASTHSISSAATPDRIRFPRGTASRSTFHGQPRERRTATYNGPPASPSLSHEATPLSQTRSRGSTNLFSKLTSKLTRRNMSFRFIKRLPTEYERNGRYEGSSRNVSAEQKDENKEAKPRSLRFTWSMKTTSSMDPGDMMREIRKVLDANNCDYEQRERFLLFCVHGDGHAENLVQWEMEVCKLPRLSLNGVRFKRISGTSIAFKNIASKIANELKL
Serine/threonine-protein kinase MARK1 (Homo sapiens), sequence (Q9P0L2 whole entry, looked up): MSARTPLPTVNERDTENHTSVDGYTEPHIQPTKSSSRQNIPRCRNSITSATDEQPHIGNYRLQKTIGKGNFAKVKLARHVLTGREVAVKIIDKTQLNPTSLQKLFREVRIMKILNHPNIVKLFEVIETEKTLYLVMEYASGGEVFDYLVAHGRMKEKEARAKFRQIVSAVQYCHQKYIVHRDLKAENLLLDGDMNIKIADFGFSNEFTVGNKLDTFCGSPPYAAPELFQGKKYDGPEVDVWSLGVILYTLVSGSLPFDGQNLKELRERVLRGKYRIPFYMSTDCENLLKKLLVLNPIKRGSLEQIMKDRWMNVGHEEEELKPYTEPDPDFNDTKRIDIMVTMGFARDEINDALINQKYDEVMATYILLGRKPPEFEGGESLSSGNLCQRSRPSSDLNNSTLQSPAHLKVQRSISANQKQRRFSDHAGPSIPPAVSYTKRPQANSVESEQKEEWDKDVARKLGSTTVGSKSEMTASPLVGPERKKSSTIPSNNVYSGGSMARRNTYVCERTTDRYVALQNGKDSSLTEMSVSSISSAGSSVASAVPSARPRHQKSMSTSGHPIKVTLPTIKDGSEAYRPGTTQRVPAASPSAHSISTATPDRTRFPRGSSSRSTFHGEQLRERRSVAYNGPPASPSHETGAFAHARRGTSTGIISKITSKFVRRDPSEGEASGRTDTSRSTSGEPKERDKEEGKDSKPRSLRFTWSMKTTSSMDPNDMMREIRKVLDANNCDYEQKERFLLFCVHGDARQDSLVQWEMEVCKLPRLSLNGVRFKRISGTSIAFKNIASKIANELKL

As for `CCS(=O)(=O)c1ccc(OC)c(Nc2nccc(N(C)c3ccc4c(C)n[nH]c4c3)n2)c1`, the inhibition in experiment [1] is -0.61%; in experiment [2], 3.29%; in [3], 6.46%; in [4], -1.76%; in experiment [5] it was -2.8%; in experiment [6] it was 4.57%. For the same compound, the inhibition in experiment [7] was 2.19%; in experiment [8] it was 3.81%; in experiment [9], 8.77%; in [10], 7.35%; in experiment [11], 4.98%; in experiment [12] it was -0.1%. For the same compound, the inhibition in [13] turned out to be 2.14%; in experiment [14], 2.62%; in [15], 1.63%; in experiment [16], 3.91%; in [17], 6.4%; in experiment [18], 2.93%. In addition, the inhibition was determined as 3.99% in experiment [19] and 3.81% in experiment [20].
On to `CN1CCN(C(=O)c2ccc(NC(=O)Nc3ccc(N(C)c4ccnc(Nc5ccc(CS(C)(=O)=O)cc5)n4)cc3)cc2)CC1`, for which the inhibition in experiment [1] was 3.13%; in experiment [2], 1.38%; in experiment [3], 3.39%; in [4] it was 1.22%; in [5] it was 1.48%; in experiment [6] it was 1.47%. Besides, the inhibition is 2.64% in [7]; 5.54% in experiment [8]; 39.4% in experiment [9]; 2.86% in experiment [10]; 2.64% in [11]; -0.43% in experiment [12]. For the same compound, the inhibition in [13] was determined as 0.81%; in experiment [14], 0.81%; in experiment [15], 1.86%; in [16], 2.24%; in experiment [17], 3.23%; in [18], 1.73%. Besides, the figures for the inhibition in experiment [19] and in experiment [20] were 15.2% and 2.96%, respectively.
In the case of `NS(=O)(=O)c1ccc(Nc2cc(-c3cccc(O)c3)n[nH]2)cc1`, the inhibition in experiment [1] is 5.49%; in experiment [2], 5.13%; in experiment [3], 6.02%; in [4] it was 0.32%; in experiment [5] it was -1.03%; in experiment [6], 5.99%. In addition, the inhibition came out at 8.68% in experiment [7]; 3.04% in experiment [8]; 6.54% in [9]; 7.24% in experiment [10]; 8.63% in [11]; 0.84% in experiment [12]. Further, the inhibition in [13] was 0.2%; in [14], 1.88%; in experiment [15] it was 2.79%; in experiment [16], 4.03%; in [17], 4.03%; in experiment [18] it was 5.12%. Also, the inhibition in experiment [19] stood at 11.5%; in experiment [20], 5.96%.
With `CN(C)CCCn1c(-c2nonc2N)nc2cnccc21`, the inhibition is 3.18% in experiment [1]; 3.33% in experiment [2]; 4.12% in experiment [3]; -0.84% in [4]; 15.5% in [5]; 5.63% in experiment [6]. In addition, the inhibition in experiment [7] is 4.94%; in experiment [8], 2.39%; in experiment [9] it was 3.79%; in [10], 4.9%; in experiment [11], 5.9%; in [12] it was 0.05%. Moreover, the inhibition came to 2.05% in experiment [13]; 2.54% in experiment [14]; 1.94% in [15]; 4.24% in [16]; 4.17% in experiment [17]; 3.64% in experiment [18]. In addition, the inhibition in [19] was determined as 6.1%; in experiment [20], 4.25%.
`NC(=O)c1cccc(Nc2nccc(Nc3cccc(F)c3)n2)c1`: the inhibition came out at 0.53% in experiment [1]; 0.45% in experiment [2]; 2.08% in experiment [3]; 1.09% in experiment [4]; 1.02% in experiment [5]; 0.04% in [6]. For the same compound, the inhibition is 1.52% in experiment [7]; -0.9% in experiment [8]; 2.39% in experiment [9]; 0.65% in experiment [10]; -2.63% in experiment [11]; -0.56% in experiment [12]. The inhibition in [13] worked out at 0.44%; in [14], 0.22%; in experiment [15], 0.05%; in [16] it was 1.51%; in experiment [17], 1.85%; in [18], 0.81%. Besides, the inhibition in experiment [19] is 2.94%; in [20], 1.98%.

Broadly, the inhibition is the relative decrease from the control value, in per cent.
